# According to PubChem BioAssay (NCATS):
# Inconclusive results are not listed. A call without a number means that no potency is given here. The source made the active and inactive calls. Calls follow the shape of the dose curve; as a rule, active = well fitted curve in the direction sought with a large enough effect; inconclusive = small, poorly fitted or top-dose-only effect, or another doubt; inactive = no such curve, though single readings can be large; an effect the other way counts as inactive or inconclusive.
# Columns and labels:
# [1] = Tertiary RLuc qRT-PCR qHTS assay for Zika virus inhibitors (AID 1347169); also: top concentration of the series differs between compounds; nearly all actives have a fitted effect of over 55% in size
# In short: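 Inhibition of ZIKV-RLuc replication in Vero cells, read as Renilla luminescence 1-1.5 hrs after live-cell substrate addition, following 48-72 hrs infection at MOI 1-2 in presence of compound.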
# [2] = target: Catechol O-methyltransferase (Homo sapiens) (UniProt P21964); assay: Confirmatory Screen for Target Class Profiling of Small Molecule Inhibitors of Methyltransferases (AID 1745852); conditions: MTase-Glo luminescence, SAH detection, recombinant enzyme; measured here: COMT max response; stronger effect = lower value
# [3] = target: Guanidinoacetate N-methyltransferase (Homo sapiens) (UniProt Q14353); assay: as above; conditions: activity change, negative = inhibition: at 57.3 µM (top of the series) unless noted
# [4] = target: Nicotinamide N-methyltransferase (Homo sapiens) (UniProt P40261); assay: as above; conditions: MTase-Glo luminescence, SAH detection, recombinant enzyme; measured here: NNMT max response; stronger effect = lower value
# [5] = target: Phenylethanolamine N-methyltransferase (Homo sapiens) (UniProt P11086); assay: as above; conditions: MTase-Glo luminescence, SAH detection, recombinant enzyme; measured here: PNMT max response; stronger effect = lower value
# [6] = target: Cytochrome P450 3A4 (Homo sapiens) (UniProt P08684); assay: qHTS Assay for Activators of Cytochrome P450 3A4 (AID 885); also: nearly all actives have a fitted effect of over 65% in size
# In short: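 Steps: enzyme/substrate mix dispensed; compound added, 10 min RT; NADPH regeneration solution added, 60 min RT; luciferin detection buffer stops reaction; 20 min later luminescence measured.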
# [7] = target: ATP-dependent 6-phosphofructokinase (Trypanosoma brucei brucei) (UniProt O15648); assay: qHTS Assay to Find Inhibitors of T. brucei phosphofructokinase: hit validation (AID 492961);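 also: luminescence reports ADP formed as PFK phosphorylates fructose-6-phosphate with ATP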
# In short: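 Percent activity derived from corrected luminescence, normalized between 0x and 1x enzyme controls, then fitted to concentration-response curves. Conditions: 1.25 nM PFK, 0.1 mM ATP, 0.5 mM F6P, 45 min RT.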
# 3D7 = assay: qHTS profiling for inhibitors of Plasmodium falciparum proliferation (AID 504749); also: nearly all actives have a fitted effect of over 60% in size; also: potency is read from the fitted curve at half-maximal effect; conditions: P. falciparum in erythrocytes, SYBR Green DNA, 72 h; series mostly up to 28.7 µM
# In short: (§1)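 Parasite proliferation within erythrocytes, 72 h exposure. Endpoint: SYBR Green I fluorescence after overnight lysis at room temperature. Controls: 0.29 uM artemisinin, DMSO.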
# 7G8 = assay: as above; conditions: P. falciparum in erythrocytes, SYBR Green DNA, 72 h; series mostly up to 28.7 µM
# In short: as §1
# CP192 = assay: as above; conditions: P. falciparum in erythrocytes, SYBR Green DNA, 72 h; series mostly up to 28.7 µM
# In short: as §1
# CP201 = assay: as above; conditions: P. falciparum in erythrocytes, SYBR Green DNA, 72 h; series mostly up to 28.7 µM
# In short: as §1
# CP237 = assay: as above; conditions: P. falciparum in erythrocytes, SYBR Green DNA, 72 h; series mostly up to 28.7 µM
# In short: as §1
# CP266 = assay: as above; conditions: P. falciparum in erythrocytes, SYBR Green DNA, 72 h; series mostly up to 28.7 µM
# In short: as §1
# DIV14 = assay: as above; conditions: P. falciparum in erythrocytes, SYBR Green DNA, 72 h; series mostly up to 28.7 µM
# In short: as §1
# DIV17 = assay: as above; conditions: P. falciparum in erythrocytes, SYBR Green DNA, 72 h; series mostly up to 28.7 µM
# In short: as §1
# Dd2 = assay: as above; conditions: P. falciparum in erythrocytes, SYBR Green DNA, 72 h; series mostly up to 28.7 µM
# In short: as §1
# GB4 = assay: as above; conditions: P. falciparum in erythrocytes, SYBR Green DNA, 72 h; series mostly up to 28.7 µM
# In short: as §1
# HB3 = assay: as above; conditions: P. falciparum in erythrocytes, SYBR Green DNA, 72 h; series mostly up to 28.7 µM
# In short: as §1
# P94_40 = assay: as above; conditions: P. falciparum in erythrocytes, SYBR Green DNA, 72 h; series mostly up to 28.7 µM
# In short: as §1
# PC49 = assay: as above; conditions: P. falciparum in erythrocytes, SYBR Green DNA, 72 h; series mostly up to 28.7 µM
# In short: as §1
# Sequence of Nicotinamide N-methyltransferase (Homo sapiens) (P40261 whole entry, looked up): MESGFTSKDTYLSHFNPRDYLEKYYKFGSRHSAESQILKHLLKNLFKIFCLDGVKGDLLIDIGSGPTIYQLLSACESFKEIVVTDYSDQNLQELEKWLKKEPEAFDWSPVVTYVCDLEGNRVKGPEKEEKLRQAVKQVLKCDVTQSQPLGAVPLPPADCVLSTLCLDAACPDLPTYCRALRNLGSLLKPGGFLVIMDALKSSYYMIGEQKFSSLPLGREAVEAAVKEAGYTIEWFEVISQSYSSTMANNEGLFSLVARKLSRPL
# Sequence of Phenylethanolamine N-methyltransferase (Homo sapiens) (P11086 whole entry, looked up): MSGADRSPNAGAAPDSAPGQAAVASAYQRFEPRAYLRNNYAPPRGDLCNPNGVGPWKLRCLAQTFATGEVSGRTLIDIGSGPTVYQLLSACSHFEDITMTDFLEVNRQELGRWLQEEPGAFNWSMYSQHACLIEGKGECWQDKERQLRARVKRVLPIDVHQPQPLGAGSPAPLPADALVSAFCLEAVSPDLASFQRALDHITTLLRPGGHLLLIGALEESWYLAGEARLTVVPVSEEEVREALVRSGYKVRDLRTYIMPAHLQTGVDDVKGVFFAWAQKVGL
# Sequence of Cytochrome P450 3A4 (Homo sapiens) (P08684 whole entry, looked up): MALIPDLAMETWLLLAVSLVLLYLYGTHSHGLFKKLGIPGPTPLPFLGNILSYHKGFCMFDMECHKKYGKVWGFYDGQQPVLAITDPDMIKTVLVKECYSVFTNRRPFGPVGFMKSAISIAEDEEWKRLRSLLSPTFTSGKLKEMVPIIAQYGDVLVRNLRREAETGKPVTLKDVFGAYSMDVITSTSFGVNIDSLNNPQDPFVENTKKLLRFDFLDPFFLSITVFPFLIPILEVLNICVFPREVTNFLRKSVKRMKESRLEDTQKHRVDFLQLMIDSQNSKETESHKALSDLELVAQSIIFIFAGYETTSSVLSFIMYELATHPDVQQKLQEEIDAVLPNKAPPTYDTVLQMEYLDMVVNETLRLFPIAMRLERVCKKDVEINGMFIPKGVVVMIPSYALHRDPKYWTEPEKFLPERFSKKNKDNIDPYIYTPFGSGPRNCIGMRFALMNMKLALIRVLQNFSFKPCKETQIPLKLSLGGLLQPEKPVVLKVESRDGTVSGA
# Sequence of ATP-dependent 6-phosphofructokinase (Trypanosoma brucei brucei) (O15648 whole entry, looked up): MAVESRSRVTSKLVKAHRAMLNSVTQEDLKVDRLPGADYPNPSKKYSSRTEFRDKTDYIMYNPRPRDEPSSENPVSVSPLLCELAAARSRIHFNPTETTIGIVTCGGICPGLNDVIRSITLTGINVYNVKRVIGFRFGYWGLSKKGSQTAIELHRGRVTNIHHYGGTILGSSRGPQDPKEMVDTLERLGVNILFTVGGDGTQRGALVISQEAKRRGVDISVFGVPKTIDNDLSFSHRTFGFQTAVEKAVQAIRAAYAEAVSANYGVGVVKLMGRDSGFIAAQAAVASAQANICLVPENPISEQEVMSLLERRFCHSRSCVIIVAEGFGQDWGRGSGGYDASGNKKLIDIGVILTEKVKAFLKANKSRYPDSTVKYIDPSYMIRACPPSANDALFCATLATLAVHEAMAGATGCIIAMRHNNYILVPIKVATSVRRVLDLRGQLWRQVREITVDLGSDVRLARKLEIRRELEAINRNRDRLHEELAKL
# Sequence of Catechol O-methyltransferase (Homo sapiens) (P21964 whole entry, looked up): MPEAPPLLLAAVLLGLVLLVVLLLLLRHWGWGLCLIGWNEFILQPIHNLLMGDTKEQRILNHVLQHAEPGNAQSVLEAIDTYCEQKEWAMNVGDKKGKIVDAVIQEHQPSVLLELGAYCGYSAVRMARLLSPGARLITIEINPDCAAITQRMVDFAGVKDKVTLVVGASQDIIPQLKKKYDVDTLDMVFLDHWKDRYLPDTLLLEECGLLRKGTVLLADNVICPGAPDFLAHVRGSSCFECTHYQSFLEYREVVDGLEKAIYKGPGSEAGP
smiles,measurement,setting,value
O=S(=O)(Nc1ccc(O)c(Sc2nc3ccccc3s2)c1)c1cc(Cl)ccc1Cl,Potency,[1],inactive
CC(C)n1cc(-c2ccc(Oc3ccccc3)cc2)c2c(N)ncnc21,activity,[2],-15%
same,"activity change, negative = inhibition",[3],-8.59%
same,activity,[4],-34.7%
same,activity,[5],-60.7%
CS(=O)(=O)Nc1ccc([N+](=O)[O-])cc1OC1CCCCC1,Potency,[6],inactive
CCOC(=O)C(CCc1ccccc1)NC1CCc2ccccc2N(CC(=O)O)C1=O (stereo not given),outcome,[7],inactive
same,Potency,3D7,inactive
same,Potency,7G8,7.94 µM (active)
same,Potency,CP192,inactive
same,Potency,CP201,inactive
same,Potency,CP237,10 µM (active)
same,Potency,CP266,inactive
same,Potency,DIV14,7.57 µM (active)
same,Potency,DIV17,10.7 µM (active)
same,Potency,Dd2,11.2 µM (active)
same,Potency,GB4,15.1 µM (active)
same,Potency,HB3,inactive
same,Potency,P94_40,inactive
same,Potency,PC49,inactive
